# Calls of active or inactive are those of the source. The calls were made as follows: active = hit-call score of the fitted dose curve at least 0.9, where 1 is the maximum; inactive = score below 0.9.
# Columns and labels:
# Conditions in all cases: mRNA level, 48 h; actives raise or lower the signal
# [1] = read-out: Cytochrome P450 7A1 (Homo sapiens) (UniProt P22680); experiment: LTEA_HepaRG_CYP7A1: Life Technologies and Expression Analysis (LTEA) Assay for Cytochrome P450 7A1 (CYP7A1) using HepaRG (AID 2283496)
# Outline: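 Gene expression endpoint in human HepaRG liver cells treated for 48 h with test chemicals (up to 100 uM, 0.5% DMSO). Values come from bidirectional concentration-response fitting versus DMSO.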
# [2] = read-out: Glutathione S-Transferase (GSTA2), GSTA2 (gene 2939); experiment: LTEA_HepaRG_GSTA2: Life Technologies and Expression Analysis (LTEA) Assay for Glutathione S-Transferase (GSTA2) using HepaRG (AID 2283497)
# Outline: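 Human HepaRG cells, plated 48 h, then exposed in serum-free induction medium for 48 h to eight half-log concentrations up to 100 uM in 0.5% DMSO, duplicate. GSTA2 mRNA by qRT-PCR, normalized to ACTB/GAPDH/POLR2A; bidirectional fit versus DMSO.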
# [3] = read-out: Glutamate-cysteine ligase catalytic (GCLC), GCLC (gene 2729); experiment: LTEA_HepaRG_GCLC: Life Technologies and Expression Analysis (LTEA) Assay for Glutamate-cysteine ligase catalytic (GCLC) using HepaRG (AID 2283498)
# Outline: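 Differentiated human HepaRG cells, plated 48 h then switched to serum-free induction medium, were exposed in duplicate for 48 h to 8 half-log concentrations topping at 100 uM in 0.5% DMSO. GCLC mRNA was quantified by qRT-PCR against ACTB, GAPDH and POLR2A.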
# [4] = read-out: Glutamate-cysteine ligase regulatory (GCLM), GCLM (gene 2730); experiment: LTEA_HepaRG_GCLM: Life Technologies and Expression Analysis (LTEA) Assay for Glutamate-cysteine ligase regulatory (GCLM) using HepaRG (AID 2283500)
# Outline: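 Differentiated human HepaRG cells exposed 48 h in serum-free induction medium to 8-point half-log concentrations (top 100 uM, 0.5% DMSO), in duplicate. GCLM mRNA quantified by qRT-PCR, normalized to ACTB, GAPDH, POLR2A; bidirectional fitting versus DMSO.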
# [5] = read-out: Glutathione S-transferase M3 (GSTM3), GSTM3 (gene 2947); experiment: LTEA_HepaRG_GSTM3: Life Technologies and Expression Analysis (LTEA) Assay for Glutathione S-transferase M3 (GSTM3) using HepaRG (AID 2283501)
# Outline: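 Differentiated HepaRG cells in serum-free induction medium were exposed in duplicate for 48 h to 8 half-log concentrations up to 100 uM in 0.5% DMSO. GSTM3 mRNA was measured by TaqMan qRT-PCR, normalized to ACTB/GAPDH/POLR2A, and fitted bidirectionally versus DMSO.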
# [6] = read-out: Heat shock 70 kDa protein 1 (HSPA1A), gene 3303; experiment: LTEA_HepaRG_HSPA1A: Life Technologies and Expression Analysis (LTEA) Assay for Heat shock 70 kDa protein 1 (HSPA1A) using HepaRG (AID 2283502)
# Outline: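 Differentiated human HepaRG cells in serum-free induction medium were exposed in duplicate for 48 h to eight concentrations (top 100 uM, half-log steps, 0.5% DMSO). HSPA1A mRNA was quantified by qRT-PCR, normalized to ACTB, GAPDH and POLR2A, and fitted bidirectionally against DMSO.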
# [7] = read-out: Hypoxia-inducible factor 1-alpha (Homo sapiens) (UniProt Q16665); experiment: LTEA_HepaRG_HIF1A: Life Technologies and Expression Analysis (LTEA) Assay for Hypoxia-inducible factor 1 (HIF1A) Trancription factor using HepaRG (AID 2283503)
# Outline: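 HepaRG, 48 h exposure, 8-pt half-log series from 100 uM, 0.5% DMSO vehicle, duplicates. Readout: HIF1A transcript by qRT-PCR (Fluidigm array), housekeeping-normalised. Bidirectional curve fit vs DMSO baseline.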
# [8] = read-out: 3-Hydroxy-3-Methylglutaryl-CoA Synthase 2 (HMGCS2), HMGCS2 (gene 3158); experiment: LTEA_HepaRG_HMGCS2: Life Technologies and Expression Analysis (LTEA) Assay for 3-Hydroxy-3-Methylglutaryl-CoA Synthase 2 (HMGCS2) using HepaRG (AID 2283504)
# Outline: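 Differentiated human HepaRG cells were exposed in duplicate for 48 h in serum-free induction medium to eight concentrations (top 100 uM, half-log steps, 0.5% DMSO). HMGCS2 mRNA was quantified by TaqMan qRT-PCR, normalised to ACTB, GAPDH and POLR2A, then fitted bidirectionally against DMSO.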
# [9] = read-out: HGF (gene 3082); experiment: LTEA_HepaRG_HGF: Life Technologies and Expression Analysis (LTEA) Assay for Hepatocyte Growth Facto (HGF) using HepaRG (AID 2283505)
# Outline: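 Differentiated human HepaRG cells in serum-free induction medium were exposed in duplicate for 48 h to eight concentrations (top 100 uM, half-log steps, 0.5% DMSO). HGF mRNA was quantified by qRT-PCR, normalized to ACTB, GAPDH and POLR2A.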
# [10] = read-out: Insulin Like Growth Factor 1 (IGF1), IGF1 (gene 3479); experiment: LTEA_HepaRG_IGF1: Life Technologies and Expression Analysis (LTEA) Assay for Insulin Like Growth Factor 1 (IGF1) using HepaRG (AID 2283506)
# Outline: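 Differentiated human HepaRG cells were dosed for 48 h in serum-free induction medium with 0.5% DMSO, eight half-log concentrations up to 100 uM, in duplicate. IGF1 mRNA was quantified by qRT-PCR normalized to ACTB, GAPDH, POLR2A; bidirectional fitting versus DMSO.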
# [11] = read-out: Intercellular Adhesion Molecule 1 (ICAM1), ICAM1 (gene 3383); experiment: LTEA_HepaRG_ICAM1: Life Technologies and Expression Analysis (LTEA) Assay for Intercellular Adhesion Molecule 1 (ICAM1) using HepaRG (AID 2283507)
# Outline: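 Differentiated HepaRG cells in serum-free induction medium were exposed in duplicate for 48 h to eight half-log concentrations up to 100 uM in 0.5% DMSO. Transcript levels were measured by qRT-PCR normalized to ACTB, GAPDH and POLR2A; bidirectional fits relative to DMSO.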
# [12] = read-out: Insulin-like growth factor-binding protein 1 (IGFBP1), IGFBP1 (gene 3484); experiment: LTEA_HepaRG_IGFBP1: Life Technologies and Expression Analysis (LTEA) Assay for Insulin-like growth factor-binding protein 1 (IGFBP1) using HepaRG (AID 2283508)
# Outline: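 Differentiated human HepaRG cells in serum-free induction medium were exposed in duplicate for 48 h to eight concentrations, top 100 uM with half-log dilutions, in 0.5% DMSO. Transcript levels came from qRT-PCR normalised to ACTB, GAPDH and POLR2A, fitted bidirectionally against DMSO.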
# [13] = read-out: Interleukin 6 (IL6), IL6 (gene 3569); experiment: LTEA_HepaRG_IL6: Life Technologies and Expression Analysis (LTEA) Assay for Interleukin 6 (IL6) using HepaRG (AID 2283509)
# Outline: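 Differentiated human HepaRG cells, plated 48 h then switched to serum-free induction medium, were exposed in duplicate for 48 h to eight half-log concentrations up to 100 uM in 0.5% DMSO. IL6 mRNA measured by qRT-PCR, normalized to ACTB/GAPDH/POLR2A.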
# [14] = read-out: Interleukin 6 Receptor (IL6R), IL6R (gene 3570); experiment: LTEA_HepaRG_IL6R: Life Technologies and Expression Analysis (LTEA) Assay for Interleukin 6 Receptor (IL6R) using HepaRG (AID 2283510)
# Outline: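 Differentiated human HepaRG cells, plated 48 h then switched to serum-free induction medium, were dosed in duplicate for 48 h at eight half-log concentrations up to 100 uM in 0.5% DMSO. IL6R mRNA quantified by qRT-PCR, normalized to ACTB/GAPDH/POLR2A; bidirectional fit versus DMSO.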
# [15] = read-out: Potassium channel subfamily K member 1 (KCNK1), KCNK1 (gene 3775); experiment: LTEA_HepaRG_KCNK1: Life Technologies and Expression Analysis (LTEA) Assay for Potassium channel subfamily K member 1 (KCNK1) using HepaRG (AID 2283511)
# Outline: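 Differentiated human HepaRG cells in serum-free induction medium were exposed in duplicate for 48 h to 8 half-log concentrations up to 100 uM in 0.5% DMSO. KCNK1 mRNA was measured by TaqMan qRT-PCR, normalized to ACTB, GAPDH and POLR2A, and fitted bidirectionally versus DMSO.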
# [16] = read-out: Keratin 19 (KRT19), KRT19 (gene 3880); experiment: LTEA_HepaRG_KRT19: Life Technologies and Expression Analysis (LTEA) Assay for Keratin 19 (KRT19) using HepaRG (AID 2283512)
# Outline: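 Differentiated human HepaRG cells, plated 48 h, were exposed in duplicate for 48 h in serum-free induction medium to eight half-log concentrations up to 100 uM in 0.5% DMSO. KRT19 mRNA was quantified by qRT-PCR, normalized to ACTB, GAPDH and POLR2A, and fitted bidirectionally versus DMSO.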
# [17] = read-out: JUN Transcription Factor, JUN (gene 3725); experiment: LTEA_HepaRG_JUN: Life Technologies and Expression Analysis (LTEA) Assay for JUN Transcription Factor using HepaRG (AID 2283513)
# Outline: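 Differentiated HepaRG cells were exposed to chemicals for 48 h in serum-free induction medium, 8 concentrations from 100 uM in half-log steps, 0.5% DMSO vehicle, in duplicate. JUN mRNA was quantified by TaqMan qRT-PCR, normalized to ACTB, GAPDH, POLR2A.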
# [18] = read-out: Lipase C (LIPC), LIPC (gene 3990); experiment: LTEA_HepaRG_LIPC: Life Technologies and Expression Analysis (LTEA) Assay for Lipase C (LIPC) using HepaRG (AID 2283514)
# Outline: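 Differentiated human HepaRG cells in serum-free induction medium were exposed in duplicate for 48 h to eight concentrations (top 100 uM, half-log steps, 0.5% DMSO). LIPC mRNA was quantified by TaqMan qRT-PCR, normalized to ACTB, GAPDH and POLR2A, with bidirectional fitting versus DMSO.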
# [19] = read-out: Lipoprotein lipase (LPL), LPL (gene 4023); experiment: LTEA_HepaRG_LPL: Life Technologies and Expression Analysis (LTEA) Assay for Lipoprotein lipase (LPL) using HepaRG (AID 2283515)
# Outline: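 Differentiated human HepaRG cells in serum-free induction medium were exposed in duplicate for 48 h to eight half-log concentrations (top 100 uM) in 0.5% DMSO. LPL mRNA was quantified by TaqMan qRT-PCR, normalized to ACTB, GAPDH and POLR2A.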
# [20] = read-out: growth arrest and DNA damage 45 (GADD45G), GADD45G (gene 10912); experiment: LTEA_HepaRG_GADD45G: Life Technologies and Expression Analysis (LTEA) Assay for growth arrest and DNA damage 45 (GADD45G) using HepaRG (AID 2283499)
# Outline: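 Differentiated human HepaRG cells in serum-free induction medium were exposed for 48 h to 8 half-log concentrations up to 100 uM in 0.5% DMSO, in duplicate. GADD45G mRNA was measured by TaqMan qRT-PCR, normalised to ACTB, GAPDH and POLR2A, and fitted bidirectionally against DMSO.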
# Hypoxia-inducible factor 1-alpha (Homo sapiens), sequence (Q16665 whole entry, looked up): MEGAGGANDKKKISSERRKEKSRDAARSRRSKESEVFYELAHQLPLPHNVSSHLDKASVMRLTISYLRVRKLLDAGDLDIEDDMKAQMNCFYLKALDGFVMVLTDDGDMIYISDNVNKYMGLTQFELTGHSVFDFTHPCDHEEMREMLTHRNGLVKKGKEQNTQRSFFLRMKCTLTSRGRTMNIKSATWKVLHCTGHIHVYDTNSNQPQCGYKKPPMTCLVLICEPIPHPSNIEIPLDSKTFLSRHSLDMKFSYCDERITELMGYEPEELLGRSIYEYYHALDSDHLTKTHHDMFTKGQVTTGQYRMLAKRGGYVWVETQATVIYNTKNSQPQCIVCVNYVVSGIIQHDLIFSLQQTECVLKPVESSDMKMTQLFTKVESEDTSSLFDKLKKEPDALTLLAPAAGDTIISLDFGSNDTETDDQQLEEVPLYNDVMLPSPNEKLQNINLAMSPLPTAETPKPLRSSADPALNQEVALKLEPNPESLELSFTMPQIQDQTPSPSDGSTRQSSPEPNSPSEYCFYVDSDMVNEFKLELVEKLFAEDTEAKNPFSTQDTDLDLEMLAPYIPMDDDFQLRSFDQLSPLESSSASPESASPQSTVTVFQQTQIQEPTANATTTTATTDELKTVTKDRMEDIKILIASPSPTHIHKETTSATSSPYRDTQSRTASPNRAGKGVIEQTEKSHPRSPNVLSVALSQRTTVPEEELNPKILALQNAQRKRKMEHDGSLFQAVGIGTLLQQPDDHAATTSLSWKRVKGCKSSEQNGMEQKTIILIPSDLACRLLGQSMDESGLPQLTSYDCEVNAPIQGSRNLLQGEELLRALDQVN
smiles,measurement,setting,value
COP(N)(=O)SC (stereo not given),outcome,[1],inactive
same,outcome,[2],inactive
same,outcome,[3],inactive
same,outcome,[4],inactive
same,outcome,[5],inactive
same,outcome,[6],inactive
same,outcome,[7],inactive
same,outcome,[8],inactive
same,outcome,[9],inactive
same,outcome,[10],inactive
same,outcome,[11],inactive
same,outcome,[12],inactive
same,outcome,[13],inactive
same,outcome,[14],inactive
same,outcome,[15],inactive
same,outcome,[16],inactive
same,outcome,[17],inactive
same,outcome,[18],inactive
same,outcome,[19],inactive
CC(C)C1(C)N=C(c2nc3ccccc3cc2C(=O)O)NC1=O (stereo not given),outcome,[1],inactive
same,outcome,[2],inactive
same,outcome,[3],inactive
same,outcome,[4],inactive
same,outcome,[5],inactive
same,outcome,[6],inactive
same,outcome,[7],inactive
same,outcome,[8],inactive
same,outcome,[9],inactive
same,outcome,[10],inactive
same,outcome,[11],inactive
same,outcome,[12],inactive
same,outcome,[13],inactive
same,outcome,[14],inactive
same,outcome,[15],inactive
same,outcome,[16],inactive
same,outcome,[17],inactive
same,outcome,[18],inactive
same,outcome,[19],inactive
Cc1c(F)c(F)c(COC(=O)C2C(/C=C(\Cl)C(F)(F)F)C2(C)C)c(F)c1F (stereo not given),outcome,[1],inactive
same,outcome,[2],inactive
same,outcome,[3],inactive
same,outcome,[4],inactive
same,outcome,[5],inactive
same,outcome,[6],inactive
same,outcome,[7],inactive
same,outcome,[8],inactive
same,outcome,[9],inactive
same,AC50,[10],69.4 µM (active)
same,outcome,[11],inactive
same,outcome,[12],inactive
same,outcome,[13],inactive
same,outcome,[14],inactive
same,outcome,[15],inactive
same,outcome,[16],inactive
same,outcome,[17],inactive
same,outcome,[18],inactive
same,outcome,[19],inactive
CN(C)C(=S)SSC(=S)N(C)C,outcome,[1],inactive
same,outcome,[2],inactive
same,outcome,[3],inactive
same,outcome,[20],inactive
same,outcome,[4],inactive
same,outcome,[5],inactive
same,outcome,[6],inactive
same,outcome,[7],inactive
same,outcome,[8],inactive
same,outcome,[9],inactive
same,outcome,[10],inactive
same,outcome,[11],inactive
same,outcome,[12],inactive
same,outcome,[13],inactive
same,outcome,[14],inactive
same,outcome,[15],inactive
same,outcome,[16],inactive
same,outcome,[17],inactive
same,outcome,[18],inactive
same,outcome,[19],inactive
C=CC1(C)OC(=O)N(c2cc(Cl)cc(Cl)c2)C1=O (stereo not given),outcome,[1],inactive
same,outcome,[2],inactive
same,outcome,[3],inactive
same,outcome,[20],inactive
same,outcome,[4],inactive
same,outcome,[5],inactive
same,outcome,[6],inactive
same,outcome,[7],inactive
same,outcome,[8],inactive
same,outcome,[9],inactive
same,outcome,[10],inactive
same,outcome,[11],inactive
same,outcome,[12],inactive
same,outcome,[13],inactive
same,outcome,[14],inactive
same,outcome,[15],inactive
same,outcome,[16],inactive
same,outcome,[17],inactive
same,outcome,[18],inactive
COC(=O)N(OC)c1ccccc1COc1ccn(-c2ccc(Cl)cc2)n1,AC50,[1],71.9 µM (active)
same,AC50,[2],78.7 µM (active)
same,AC50,[3],80.8 µM (active)
same,AC50,[4],50 µM (active)
same,AC50,[5],80.3 µM (active)
same,AC50,[6],12 µM (active)
same,AC50,[7],50 µM (active)
same,AC50,[8],75.3 µM (active)
same,outcome,[9],inactive
same,AC50,[10],68.1 µM (active)
same,AC50,[11],81.2 µM (active)
same,AC50,[12],64.3 µM (active)
same,AC50,[13],83.9 µM (active)
same,outcome,[14],inactive
same,AC50,[15],86.2 µM (active)
same,AC50,[16],23.3 µM (active)
same,outcome,[17],inactive
same,AC50,[18],50 µM (active)
same,outcome,[19],inactive
